This excerpt belongs to a sample that is enriched for hits.
Pf Dd2 growth: blocks in vitro growth of P. falciparum Dd2. P. falciparum Dd2 growth, SYBR Green, 72 h. 120,000 tested, 4.3% active. Potency, µM (top dose mostly 28.9 µM), for the others: at the highest dose activity, negative = inhibition, most hits filed as inhibitors; active means well fitted inhibition curve with a large enough effect;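 further: plate controls were DMSO vehicle for no effect and reference drug for full effect; nearly all actives have a fitted effect of over 65% in size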
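Infected erythrocytes (Dd2, 0.3% parasitemia, 2.5% hematocrit final) are added to compound in RPMI-1640/Albumax II medium, grown 72 h at 37C in low oxygen, then lysed with saponin/Triton-X containing SYBR Green and read by fluorescence.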
* = called active by the depositor; i = inactive; [ ] = another dose, or the depositor's remark. Potency means the concentration at half of the fitted maximal effect.

SMILES | Pf Dd2 growth
COc1ccc(-c2noc(CN3CCN(c4cccc(Cl)c4)CC3)n2)cc1 | 17.0%
Cc1noc(C)c1-c1cc(-c2ccccc2)cn2cncc12 | 5.62µM*
CC(C)CC(=O)NC1CCCc2c1[nH]c1c(Cl)cccc21 (centres undefined) | -22.4%
Cc1cnc(C)c(-c2cc(O)c3c(c2)CN(C(=O)c2ccncn2)CCO3)n1 | -14.3%
COCCCNC(=O)Cn1nc2c(cc1=O)CCCC2 | -12.9%
Cc1cc2cc(-c3c(C)noc3C)nc(N3CCN(C)C(=O)C3)c2o1 | i
Cc1ccc(NC(=O)NCC2CCOCC2)c(Cl)c1 | 3.7%
Cc1noc(C)c1-c1cc(-c2ccc3c(c2)C(=O)NC3)cn2cncc12 | i
Cn1cc(CN2CCN3CCCC3C2)c(-c2ccc(C3CCCCC3)cc2)n1 (centres undefined) | 8.91µM*
Cc1ccccc1-c1cnc2[nH]cc(CC(=O)NCc3cccnc3)c2c1 | -14.8%[44.1 µM]
O=C(NCc1ccc(F)cc1)c1cc(C2CC2)nc2onc(C3CCCNC3)c12 (centres undefined) | 8.91µM*
Cc1ccccc1C(=O)N1CCC2(CC1)N=C(c1ccc(Br)cc1)NO2 | i
COC(=O)c1ccc2nc(C[C@@H]3C[C@@H](C(C)C)[C@H](CNC(=O)C4CCCCC4)C=C3C)[nH]c2c1 | 11.2µM*
CN1CCC(C(=O)NCc2c[nH]c3ncccc23)CC1 | 1.1%[44.1 µM]
COc1cccc(C(=O)NCC2(COc3ccccc3)C[C@@H](O)[C@@H](O)C2)c1 (some centres undefined) | i
Cc1ccc(C)c(-c2nc(Cn3c(=O)cc(-c4ccccc4)c4c(C)nn(C)c43)c(C)o2)c1 | 42.9%
CCc1nc(-c2c3n(c(=O)n(Cc4ccc(C)cc4C)c2=O)CCCC3)no1 | -4.8%
COCC(=O)N1CCc2nc(C(C)C)nc(-c3ccc(OC)cc3)c2CC1 | -11.3%
Cc1cccc(-c2nocc2CCC(=O)NCc2ccccc2F)c1 | -20.3%
CN1CCN(C(=O)c2cc3c(s2)CCN(C(=O)c2ccc(Cl)cc2)C3)CC1 | 11.2µM*
Cc1nc(C2CCCN(C(=O)CCCN)C2)cc(N2CCOCC2)n1 (centres undefined) | -9.8%
O=C(NCC1CCN(c2cc(-c3ccc(F)cc3)[nH]n2)CC1)c1c[nH]c2ccccc12 | -5.0%
CCCN1CCc2[nH]cnc2C12CCN(Cc1ccc(C3CCCCO3)o1)CC2 (centres undefined) | -9.5%
COc1ccc(CNC(=O)c2ccc3c(Cl)c4c(nc3c2)CCCC4)c(OC)c1 | -12.1%
CCCCNC(=O)CC1N=C2c3ccccc3N=C(SCC(=O)NCc3ccccc3Cl)N2C1=O (centres undefined) | 10µM*
SMILES | Pf Dd2 growth
COc1cccc(CNC(=O)CN2C(=O)NC3(CCS(=O)(=O)CC3)C2=O)c1 | -22.4%
Cc1cc(C)c2c(=O)c3c(oc2c1)C(=O)N(Cc1ccco1)C3c1ccccc1F (centres undefined) | 37.3%
O=C(c1ccccc1)N1CCC2(CN[S+](=O)([O-])c3ccccc3N2)C1 (centres undefined) | 15.3%
CCc1noc(C)c1C(=O)N1CCC(c2[nH]ncc2-c2ccccc2C)CC1 | -29.1%
COc1ccc(Nc2cc(C)nc3c(C)c(C)ccc23)cc1 | -15.1%
Cc1ncc(CO)c(CN2CCCC23Cc2ccccc2CNC3=O)c1O (centres undefined) | 0.2%
O=C(NCCc1ccccc1)c1ccc2c(c1)N(Cc1c(F)cccc1Cl)C(=O)CS2 | i
CCOC(=O)CC(NC(=O)CCc1c(C)nc2c(c(C)nn2-c2ccc(C)c(C)c2)c1C)c1ccc(C)cc1 (centres undefined) | 4.47µM*
COc1ccc(NC(=O)CCS(=O)(=O)c2cc(Br)cc3c2N(C(C)=O)CC3)c(OC)c1 | i
Cc1ccccc1NC(=O)CN1C(=O)C(c2ccccc2)=NC12CCCCC2 | i
COc1ccc(-c2cc(-c3cccc(C(N)=O)c3)cn3cncc23)cc1 | 3.55µM*
O=C1NCc2ccccc2CC12CCN(Cc1cnc3ccccc3c1)C2 (centres undefined) | -20.0%
CC(C)n1cnnc1CC1CCCN(C(=O)COc2ccccc2)C1 (centres undefined) | 2.2%
COc1ccc(Cl)cc1-c1ccc2c(c1)C(=O)N1CCN(C(=O)c3ccccc3)C[C@@H]1C(=O)N2 | i
COc1ccccc1CNC(=O)c1ccc(CSc2nc3ccncc3n2Cc2ccccc2C)cc1 | 7.08µM*
Cc1noc([C@@H]2CC(F)(F)CN2C(=O)c2cc(C)[nH]n2)n1 | 27.0%
CCC(=O)N1CCc2c(C(=O)NCCOC)cccc21 | -9.9%
CCCN1C(=O)c2[nH]nc(-c3ccccc3O)c2C1c1ccc(OCc2ccccc2)c(OC)c1 (centres undefined) | 10µM*
O=C(CC(c1ccccc1)c1cn(Cc2ccccc2)c2ccc([N+](=O)[O-])cc12)N1CCOCC1 (centres undefined) | -3.7%
CC(=O)NCCC1CCN(C(=O)Nc2ccc(C)cc2)CC1 | -12.5%
Cc1nn(-c2ccc(C(F)(F)F)cc2)c(C)c1[C@@H]1C=C[C@@H](NC(=O)NC(C)C)C1 | i
CCC(=O)N1CCC2(CC1)CC(C(=O)N1CCOCC1)N(C)C2 (centres undefined) | -12.4%
CCC(=O)N1CCc2cc(Br)cc(S(=O)(=O)CCC(=O)Nc3cccc(Cl)c3)c21 | 7.08µM*
O=C(C[C@@H]1C[C@H]2O[C@H](CNC3CCNCC3)[C@@H](O)[C@H]2O1)N1CCOCC1 | 8.4%
CS(=O)(=O)N1C[C@@H]2C[C@H]1C(=O)N(Cc1ccc(OC(F)(F)F)cc1)c1ccccc1O2 | -21.0%
SMILES | Pf Dd2 growth
Cc1nn(-c2ccccc2)c(C)c1[C@@H]1C=C[C@@H](NCc2cccc(C#N)c2)C1 | i
c1ccc(-c2cnc3n[nH]c(-c4ccc5c(c4)OCO5)c3n2)cc1 | 35.4%[44.1 µM]
COCCCn1c(C)cnc1C1CCN(C(=O)COc2ccccc2)C1 (centres undefined) | -18.3%
Cc1ccn2c(C(=O)N[C@H](Cc3ccccn3)C3CC(O)C3)nnc2n1 (some centres undefined) | -6.1%
Cn1nc(C(=O)N2CCC3(CC2)N=C(c2cccc(Br)c2)NO3)c2ccccc21 | i
CCN(CC)CCCNC(=O)CN1C(=O)COc2ccc(S(=O)(=O)N3CCC(C)CC3)cc21 | 5.8%
O=C(c1cccc(F)c1)N1CCC2(CC1)N=C(c1ccc(Cl)cc1)NO2 | i
O=C(CCC[C@@H]1[C@H]2CCCN3CCC[C@@H](CN1C(=O)c1cccnc1)[C@@H]23)N1CCCC1 | 3.5%
COc1ccc(-c2cc(N3CCN(C(=O)c4cccc(OC)c4OC)CC3)n[nH]2)cc1 | -8.0%
Cn1ccc(NC(=O)[C@@H]2C[C@@H](c3ccc(F)cc3)N([S+](=O)([O-])c3ccccc3)C2)n1 | -22.0%[44.1 µM]
O=C(c1ccc(Oc2ccccc2)cc1)N1CCNc2cnc(Nc3cccc(C(F)(F)F)c3)nc2C1 | -1.8%
COc1cccc(NC(=O)N(Cc2cn(C)c3ccccc23)C2CCCCC2)c1 | 2.82µM*
CC1(NC(=O)C2CC2)CN(Cc2nc(-c3ccccc3)cs2)C1 | i
O=C1NCCC[C@@H]1NC(=O)[C@H]1CN(C(=O)c2cccc(F)c2)CCN1C(=O)c1cncnc1 | -3.9%
COc1ccc(C2Cn3nnc(C(=O)N4CCN(C(=O)c5ccccc5C)CC4)c3CO2)cc1 (centres undefined) | i
COCCN1CCC(N2CCN(C(=O)c3ccc(F)cc3)CC2)C1=O (centres undefined) | 5.8%
CC1CCC(NC(=O)C2CCN(C(=O)c3ncn4c3COC(c3ccccc3)C4)CC2)CC1 (centres undefined) | -19.8%
Cc1ccc2c(c1)-c1cc(C)nn1C(c1cc(Br)ccc1O)N2 (centres undefined) | 12.6µM*
